According to the supplement of paper PMC11732987, “Enantioselective OTUD7B fragment discovery through chemoproteomics screening and high-throughput optimisation” (Communications Chemistry, 2025):

Legend:
Assay in all cases: log2 ratio of Biotin-Ahx-Ub-VS probe labelling (fragment/DMSO); higher = less target engagement (more negative = stronger competition), active = hit call of the paper (q ≤ 0.05, log2 ratio ≤ -1)
Settings in all cases: compound concentration: 200 uM; treatment time: 3 h
[1] = biological target: T1, USP42 (UniProt Q9H9J4)
T1 sequence (whole entry): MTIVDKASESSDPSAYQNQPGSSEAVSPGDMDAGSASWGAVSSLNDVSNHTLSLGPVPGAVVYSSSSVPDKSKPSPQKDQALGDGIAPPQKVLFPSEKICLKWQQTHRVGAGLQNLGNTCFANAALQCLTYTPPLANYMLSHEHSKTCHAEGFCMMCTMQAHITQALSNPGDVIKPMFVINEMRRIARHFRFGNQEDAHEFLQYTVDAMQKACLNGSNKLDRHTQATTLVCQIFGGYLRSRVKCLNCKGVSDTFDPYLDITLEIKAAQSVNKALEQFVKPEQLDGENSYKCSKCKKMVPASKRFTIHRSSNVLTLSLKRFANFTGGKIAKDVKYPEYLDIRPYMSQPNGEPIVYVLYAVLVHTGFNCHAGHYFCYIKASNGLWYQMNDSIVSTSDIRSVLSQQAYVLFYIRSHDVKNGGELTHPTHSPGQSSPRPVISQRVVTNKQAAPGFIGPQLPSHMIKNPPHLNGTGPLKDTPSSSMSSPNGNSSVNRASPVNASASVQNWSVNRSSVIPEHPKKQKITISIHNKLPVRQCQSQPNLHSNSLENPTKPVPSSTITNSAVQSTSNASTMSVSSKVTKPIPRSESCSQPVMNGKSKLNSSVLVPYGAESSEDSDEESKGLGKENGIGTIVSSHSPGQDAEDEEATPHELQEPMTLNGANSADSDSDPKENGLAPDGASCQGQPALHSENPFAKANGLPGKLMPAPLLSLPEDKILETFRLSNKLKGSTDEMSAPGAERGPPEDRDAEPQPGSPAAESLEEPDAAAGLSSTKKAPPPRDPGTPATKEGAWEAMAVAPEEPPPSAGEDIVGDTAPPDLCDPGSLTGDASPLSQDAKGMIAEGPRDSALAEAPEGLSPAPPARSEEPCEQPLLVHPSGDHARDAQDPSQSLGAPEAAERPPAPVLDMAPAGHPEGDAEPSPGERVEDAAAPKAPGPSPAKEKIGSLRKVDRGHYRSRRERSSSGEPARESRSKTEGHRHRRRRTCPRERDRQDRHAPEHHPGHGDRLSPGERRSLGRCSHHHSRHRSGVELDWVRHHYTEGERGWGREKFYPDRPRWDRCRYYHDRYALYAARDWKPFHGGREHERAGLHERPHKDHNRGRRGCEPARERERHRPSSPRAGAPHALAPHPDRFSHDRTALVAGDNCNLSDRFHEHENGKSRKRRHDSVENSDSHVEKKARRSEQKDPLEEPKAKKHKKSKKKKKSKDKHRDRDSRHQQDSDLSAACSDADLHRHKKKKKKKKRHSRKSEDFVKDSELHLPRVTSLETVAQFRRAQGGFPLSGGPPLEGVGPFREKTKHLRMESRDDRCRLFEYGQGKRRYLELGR
Summary of the method: (§1)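 HEK293T lysate (495 µg per sample, in Tris/CHAPS/IGEPAL buffer with protease inhibitors) was exposed in triplicate for 3 h to fragment at 200 µM or to vehicle, then to Biotin-Ahx-Ub-VS at 0.5 µM final for 1 h. Labelled DUBs were enriched on NeutrAvidin, digested with LysC and trypsin, and analysed by diaPASEF LC-MS/MS. Spectronaut label-free quantities were normalised to the global median, and values are average log2 ratios of fragment over vehicle from an unpaired t-test. Only proteins with ≥2 unique peptides were used.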

[2] = biological target: USP46 (UniProt P62068)
Summary of the method: as §1

[3] = biological target: T2, USP47 (UniProt Q96K76)
T2 sequence (whole entry): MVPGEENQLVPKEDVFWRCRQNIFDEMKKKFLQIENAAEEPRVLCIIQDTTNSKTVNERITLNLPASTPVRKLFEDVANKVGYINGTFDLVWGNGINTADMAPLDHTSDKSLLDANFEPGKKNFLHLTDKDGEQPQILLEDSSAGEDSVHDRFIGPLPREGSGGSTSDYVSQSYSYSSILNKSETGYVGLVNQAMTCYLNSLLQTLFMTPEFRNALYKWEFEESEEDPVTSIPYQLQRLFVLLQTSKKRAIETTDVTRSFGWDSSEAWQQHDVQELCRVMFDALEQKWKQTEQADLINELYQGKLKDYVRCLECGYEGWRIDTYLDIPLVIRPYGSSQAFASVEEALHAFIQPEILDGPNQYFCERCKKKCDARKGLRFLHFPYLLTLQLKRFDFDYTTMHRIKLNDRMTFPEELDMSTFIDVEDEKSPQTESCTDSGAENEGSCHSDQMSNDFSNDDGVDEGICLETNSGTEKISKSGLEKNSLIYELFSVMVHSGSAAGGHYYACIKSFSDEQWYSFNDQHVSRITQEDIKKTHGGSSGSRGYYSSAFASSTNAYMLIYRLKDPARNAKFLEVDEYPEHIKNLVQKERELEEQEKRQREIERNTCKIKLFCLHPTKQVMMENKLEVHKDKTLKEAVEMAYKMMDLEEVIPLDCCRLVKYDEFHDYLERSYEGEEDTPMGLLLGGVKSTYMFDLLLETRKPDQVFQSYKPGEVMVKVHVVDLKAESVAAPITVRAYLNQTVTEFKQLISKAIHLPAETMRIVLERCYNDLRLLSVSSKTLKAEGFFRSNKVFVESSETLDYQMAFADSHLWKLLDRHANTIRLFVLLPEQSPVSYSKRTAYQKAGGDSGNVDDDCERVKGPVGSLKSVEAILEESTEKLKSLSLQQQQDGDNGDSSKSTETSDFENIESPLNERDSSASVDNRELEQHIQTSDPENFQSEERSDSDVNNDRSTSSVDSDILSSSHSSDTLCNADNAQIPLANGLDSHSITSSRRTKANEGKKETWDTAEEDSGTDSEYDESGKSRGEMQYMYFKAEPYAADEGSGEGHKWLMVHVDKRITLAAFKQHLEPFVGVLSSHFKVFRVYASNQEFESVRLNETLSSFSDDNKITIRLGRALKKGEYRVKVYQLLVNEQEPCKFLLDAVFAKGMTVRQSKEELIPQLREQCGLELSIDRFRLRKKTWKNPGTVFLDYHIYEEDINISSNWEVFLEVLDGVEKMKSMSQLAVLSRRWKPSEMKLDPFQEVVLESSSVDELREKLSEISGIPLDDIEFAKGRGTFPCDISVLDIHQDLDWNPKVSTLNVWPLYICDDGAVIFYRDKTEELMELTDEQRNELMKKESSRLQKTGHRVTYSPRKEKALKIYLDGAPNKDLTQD
Summary of the method: as §1

[4] = biological target: T3, USP48 (UniProt Q86UV5)
T3 sequence (whole entry): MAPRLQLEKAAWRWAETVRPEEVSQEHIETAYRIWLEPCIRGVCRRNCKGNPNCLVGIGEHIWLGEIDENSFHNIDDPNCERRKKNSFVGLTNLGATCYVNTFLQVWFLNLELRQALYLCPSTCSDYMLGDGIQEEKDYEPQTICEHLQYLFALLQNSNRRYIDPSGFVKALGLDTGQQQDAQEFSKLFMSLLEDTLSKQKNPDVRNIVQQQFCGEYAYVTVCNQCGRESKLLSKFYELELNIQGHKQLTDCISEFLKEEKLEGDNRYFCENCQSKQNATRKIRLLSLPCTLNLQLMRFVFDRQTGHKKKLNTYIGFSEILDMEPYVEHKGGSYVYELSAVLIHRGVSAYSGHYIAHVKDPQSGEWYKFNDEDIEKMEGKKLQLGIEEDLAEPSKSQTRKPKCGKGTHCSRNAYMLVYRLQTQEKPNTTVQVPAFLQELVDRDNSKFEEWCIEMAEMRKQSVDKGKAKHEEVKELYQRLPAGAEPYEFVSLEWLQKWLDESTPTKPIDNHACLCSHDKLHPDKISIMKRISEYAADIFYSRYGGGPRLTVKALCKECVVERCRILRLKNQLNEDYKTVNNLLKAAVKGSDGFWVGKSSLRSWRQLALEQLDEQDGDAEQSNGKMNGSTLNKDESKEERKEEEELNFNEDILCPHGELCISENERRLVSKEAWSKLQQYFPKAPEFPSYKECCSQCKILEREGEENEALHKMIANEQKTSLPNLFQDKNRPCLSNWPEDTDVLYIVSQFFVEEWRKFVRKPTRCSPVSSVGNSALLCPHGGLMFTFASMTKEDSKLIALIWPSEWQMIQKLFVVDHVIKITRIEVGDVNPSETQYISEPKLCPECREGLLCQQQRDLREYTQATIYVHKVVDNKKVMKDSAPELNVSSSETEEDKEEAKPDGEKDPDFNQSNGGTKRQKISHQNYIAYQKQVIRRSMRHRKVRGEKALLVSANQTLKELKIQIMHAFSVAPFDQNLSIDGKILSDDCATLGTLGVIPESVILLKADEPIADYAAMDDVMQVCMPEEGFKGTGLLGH
Summary of the method: as §1

[5] = biological target: T4, USP5 (UniProt P45974)
T4 sequence (whole entry): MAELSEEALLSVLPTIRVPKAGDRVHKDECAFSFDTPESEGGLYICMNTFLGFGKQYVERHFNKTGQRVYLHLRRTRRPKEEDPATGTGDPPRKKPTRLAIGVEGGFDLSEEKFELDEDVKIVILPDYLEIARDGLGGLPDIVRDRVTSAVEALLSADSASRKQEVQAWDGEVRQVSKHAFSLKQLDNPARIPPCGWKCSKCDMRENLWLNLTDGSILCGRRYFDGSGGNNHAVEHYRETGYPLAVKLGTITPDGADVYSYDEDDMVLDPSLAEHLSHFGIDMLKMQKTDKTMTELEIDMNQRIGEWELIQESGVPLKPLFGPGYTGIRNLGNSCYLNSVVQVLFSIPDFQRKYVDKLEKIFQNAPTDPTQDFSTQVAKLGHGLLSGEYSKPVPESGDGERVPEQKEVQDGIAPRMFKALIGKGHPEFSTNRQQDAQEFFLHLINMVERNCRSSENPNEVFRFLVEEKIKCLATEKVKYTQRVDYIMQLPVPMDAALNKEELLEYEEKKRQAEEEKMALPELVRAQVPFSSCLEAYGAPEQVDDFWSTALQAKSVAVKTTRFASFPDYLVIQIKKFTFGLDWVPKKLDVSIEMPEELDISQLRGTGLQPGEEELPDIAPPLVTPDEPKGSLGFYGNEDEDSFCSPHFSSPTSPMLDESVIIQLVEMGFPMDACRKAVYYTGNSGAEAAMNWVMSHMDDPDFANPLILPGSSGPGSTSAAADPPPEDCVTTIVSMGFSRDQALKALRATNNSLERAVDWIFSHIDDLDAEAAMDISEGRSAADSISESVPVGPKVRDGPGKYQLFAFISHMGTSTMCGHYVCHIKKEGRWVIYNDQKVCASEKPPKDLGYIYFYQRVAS
Summary of the method: as §1

[6] = biological target: USP54 (UniProt Q70EL1)
Summary of the method: as §1

[7] = biological target: USP7 (UniProt Q93009)
Summary of the method: as §1

[8] = biological target: T5, USP8 (UniProt P40818)
T5 sequence (whole entry): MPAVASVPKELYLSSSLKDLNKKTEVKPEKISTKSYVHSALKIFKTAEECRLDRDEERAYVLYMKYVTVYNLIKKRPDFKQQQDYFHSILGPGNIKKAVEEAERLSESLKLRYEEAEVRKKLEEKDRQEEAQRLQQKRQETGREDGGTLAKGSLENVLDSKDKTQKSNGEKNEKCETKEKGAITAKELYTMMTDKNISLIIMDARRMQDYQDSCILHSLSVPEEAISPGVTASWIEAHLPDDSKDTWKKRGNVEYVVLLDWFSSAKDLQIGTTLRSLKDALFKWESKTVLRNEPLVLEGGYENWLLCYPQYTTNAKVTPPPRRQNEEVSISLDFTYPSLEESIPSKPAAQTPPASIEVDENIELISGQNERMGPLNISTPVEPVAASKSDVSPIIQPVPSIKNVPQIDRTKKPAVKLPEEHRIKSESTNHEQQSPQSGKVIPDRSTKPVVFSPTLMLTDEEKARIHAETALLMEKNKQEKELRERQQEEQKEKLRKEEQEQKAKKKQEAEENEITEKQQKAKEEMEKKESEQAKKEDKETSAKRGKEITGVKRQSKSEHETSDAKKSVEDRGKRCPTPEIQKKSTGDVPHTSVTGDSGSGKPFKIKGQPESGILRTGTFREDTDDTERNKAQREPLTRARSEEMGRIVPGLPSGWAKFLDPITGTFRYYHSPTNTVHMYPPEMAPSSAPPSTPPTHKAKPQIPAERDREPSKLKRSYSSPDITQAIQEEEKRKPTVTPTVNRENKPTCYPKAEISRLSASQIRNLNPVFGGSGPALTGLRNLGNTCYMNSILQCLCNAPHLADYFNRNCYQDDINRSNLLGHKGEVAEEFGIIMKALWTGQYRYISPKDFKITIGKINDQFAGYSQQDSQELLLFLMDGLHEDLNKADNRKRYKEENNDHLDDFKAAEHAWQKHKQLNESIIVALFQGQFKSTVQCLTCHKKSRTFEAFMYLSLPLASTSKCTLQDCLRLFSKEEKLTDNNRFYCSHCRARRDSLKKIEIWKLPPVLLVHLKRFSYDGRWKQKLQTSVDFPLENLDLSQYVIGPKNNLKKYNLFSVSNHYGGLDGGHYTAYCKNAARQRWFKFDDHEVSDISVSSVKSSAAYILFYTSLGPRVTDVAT
Summary of the method: as §1

[9] = biological target: USP9X (UniProt Q93008)
Summary of the method: as §1

[10] = biological target: UniProt O00487
Summary of the method: as §1

Measured: log2 ratio of Biotin-Ahx-Ub-VS probe labelling

Chain of USP54 (Q70EL1 whole entry): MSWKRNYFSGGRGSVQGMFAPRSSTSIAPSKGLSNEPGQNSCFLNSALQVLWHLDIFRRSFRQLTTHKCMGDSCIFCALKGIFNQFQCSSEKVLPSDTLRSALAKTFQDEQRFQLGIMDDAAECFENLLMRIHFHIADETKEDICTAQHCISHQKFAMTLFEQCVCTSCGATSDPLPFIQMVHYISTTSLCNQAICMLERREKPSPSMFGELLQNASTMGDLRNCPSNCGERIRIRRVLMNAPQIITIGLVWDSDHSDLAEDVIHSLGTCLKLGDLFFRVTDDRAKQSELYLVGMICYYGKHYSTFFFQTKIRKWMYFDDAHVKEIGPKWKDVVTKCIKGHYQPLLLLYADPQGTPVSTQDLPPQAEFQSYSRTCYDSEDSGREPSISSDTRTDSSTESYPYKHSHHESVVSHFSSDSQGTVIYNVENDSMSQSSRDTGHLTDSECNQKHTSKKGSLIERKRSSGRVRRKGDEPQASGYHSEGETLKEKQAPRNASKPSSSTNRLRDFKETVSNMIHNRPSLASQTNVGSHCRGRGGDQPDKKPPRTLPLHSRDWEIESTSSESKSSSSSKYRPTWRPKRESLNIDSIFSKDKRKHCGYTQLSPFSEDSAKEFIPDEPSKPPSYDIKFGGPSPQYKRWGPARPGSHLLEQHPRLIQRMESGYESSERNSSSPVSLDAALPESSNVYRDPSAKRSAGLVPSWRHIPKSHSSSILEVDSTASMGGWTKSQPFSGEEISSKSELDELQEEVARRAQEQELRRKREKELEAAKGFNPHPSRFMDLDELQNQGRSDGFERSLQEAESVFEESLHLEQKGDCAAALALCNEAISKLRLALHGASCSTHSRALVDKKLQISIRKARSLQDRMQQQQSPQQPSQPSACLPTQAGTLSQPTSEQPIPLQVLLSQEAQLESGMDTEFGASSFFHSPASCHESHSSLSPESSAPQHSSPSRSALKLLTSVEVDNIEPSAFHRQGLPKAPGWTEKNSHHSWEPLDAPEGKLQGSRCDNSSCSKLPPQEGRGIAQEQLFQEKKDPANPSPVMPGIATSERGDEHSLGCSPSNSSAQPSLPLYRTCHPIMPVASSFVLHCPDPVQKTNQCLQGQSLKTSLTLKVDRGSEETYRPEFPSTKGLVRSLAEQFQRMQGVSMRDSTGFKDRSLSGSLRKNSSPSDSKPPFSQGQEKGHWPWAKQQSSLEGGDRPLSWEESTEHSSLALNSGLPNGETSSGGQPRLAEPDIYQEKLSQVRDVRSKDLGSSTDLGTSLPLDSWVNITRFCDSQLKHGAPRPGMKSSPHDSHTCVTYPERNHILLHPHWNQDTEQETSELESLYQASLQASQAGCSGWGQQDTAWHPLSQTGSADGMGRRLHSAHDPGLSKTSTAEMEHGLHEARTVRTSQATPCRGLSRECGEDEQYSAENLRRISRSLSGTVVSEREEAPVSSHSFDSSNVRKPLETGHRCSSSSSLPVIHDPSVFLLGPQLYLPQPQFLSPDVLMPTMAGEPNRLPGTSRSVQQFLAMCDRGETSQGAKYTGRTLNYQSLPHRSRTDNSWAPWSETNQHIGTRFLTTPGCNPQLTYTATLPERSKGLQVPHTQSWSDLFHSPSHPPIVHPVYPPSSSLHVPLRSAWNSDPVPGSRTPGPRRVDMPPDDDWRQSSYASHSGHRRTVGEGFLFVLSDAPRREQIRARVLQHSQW
Chain of UniProt O00487 (O00487 whole entry): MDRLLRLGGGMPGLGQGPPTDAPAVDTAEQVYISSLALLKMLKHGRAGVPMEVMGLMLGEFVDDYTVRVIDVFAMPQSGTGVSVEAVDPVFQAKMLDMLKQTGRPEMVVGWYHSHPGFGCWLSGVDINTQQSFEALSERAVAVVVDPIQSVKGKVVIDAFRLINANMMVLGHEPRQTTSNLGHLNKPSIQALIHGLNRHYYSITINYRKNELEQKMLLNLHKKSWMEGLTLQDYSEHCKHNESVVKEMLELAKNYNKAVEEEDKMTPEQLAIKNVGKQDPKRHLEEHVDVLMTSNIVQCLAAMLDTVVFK
Chain of USP46 (P62068 whole entry): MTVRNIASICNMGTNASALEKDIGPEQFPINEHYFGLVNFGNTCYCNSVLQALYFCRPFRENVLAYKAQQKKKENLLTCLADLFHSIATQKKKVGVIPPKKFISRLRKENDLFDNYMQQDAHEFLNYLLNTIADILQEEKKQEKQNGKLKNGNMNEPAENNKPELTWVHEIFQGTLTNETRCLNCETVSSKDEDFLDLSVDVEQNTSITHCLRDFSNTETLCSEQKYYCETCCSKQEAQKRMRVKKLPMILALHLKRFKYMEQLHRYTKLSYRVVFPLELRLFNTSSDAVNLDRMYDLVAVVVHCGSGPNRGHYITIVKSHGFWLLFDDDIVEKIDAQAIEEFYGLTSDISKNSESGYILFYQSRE
Chain of USP7 (Q93009 whole entry, looked up): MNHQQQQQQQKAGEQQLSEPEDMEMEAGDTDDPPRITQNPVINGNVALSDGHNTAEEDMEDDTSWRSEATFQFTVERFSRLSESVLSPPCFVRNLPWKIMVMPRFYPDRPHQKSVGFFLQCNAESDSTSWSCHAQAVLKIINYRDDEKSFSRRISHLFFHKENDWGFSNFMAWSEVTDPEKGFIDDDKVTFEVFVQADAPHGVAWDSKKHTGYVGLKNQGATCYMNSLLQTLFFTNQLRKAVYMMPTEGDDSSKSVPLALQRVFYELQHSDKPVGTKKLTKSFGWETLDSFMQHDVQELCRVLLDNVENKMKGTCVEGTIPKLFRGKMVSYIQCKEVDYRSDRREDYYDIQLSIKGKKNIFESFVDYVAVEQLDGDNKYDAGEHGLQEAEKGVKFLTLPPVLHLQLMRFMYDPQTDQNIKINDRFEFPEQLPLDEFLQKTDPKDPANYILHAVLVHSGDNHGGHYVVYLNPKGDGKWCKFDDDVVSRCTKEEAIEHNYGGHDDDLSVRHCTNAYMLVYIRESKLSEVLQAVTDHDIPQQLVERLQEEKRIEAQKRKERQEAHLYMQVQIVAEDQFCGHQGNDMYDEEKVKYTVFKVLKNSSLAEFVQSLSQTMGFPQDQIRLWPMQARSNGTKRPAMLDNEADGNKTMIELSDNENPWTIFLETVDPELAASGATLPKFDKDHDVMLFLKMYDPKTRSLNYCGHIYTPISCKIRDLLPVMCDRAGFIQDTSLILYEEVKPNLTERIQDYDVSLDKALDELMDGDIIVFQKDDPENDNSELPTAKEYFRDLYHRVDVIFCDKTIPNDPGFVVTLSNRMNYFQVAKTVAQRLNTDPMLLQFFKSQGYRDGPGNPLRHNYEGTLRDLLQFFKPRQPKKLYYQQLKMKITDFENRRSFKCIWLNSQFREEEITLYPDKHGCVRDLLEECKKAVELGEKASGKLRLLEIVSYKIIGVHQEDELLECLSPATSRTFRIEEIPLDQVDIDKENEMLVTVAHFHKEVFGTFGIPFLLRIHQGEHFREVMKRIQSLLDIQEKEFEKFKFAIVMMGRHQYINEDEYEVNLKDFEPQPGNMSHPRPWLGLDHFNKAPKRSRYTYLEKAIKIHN

O=C(CCl)N1CCC(c2ccn[nH]2)C1 (stereo not given)
inactive: [1] -0.237 | [2] -0.0632 | [3] -0.0366 | [4] -0.675 | [5] -0.0093 | [6] -0.0323 | [7] -0.384 | [8] -0.487 | [9] -0.391 | [10] 0.0518
